Shown are actives, neighbours in structure and some others; about 4.1% of the full set was active somewhere.
Peg3 prom inh: reduces Peg3 promoter-driven luciferase expression in HeLa; HeLa PEG-Prom luciferase reporter, luminescence, overnight; 360,000 tested, 1.7% active; inhibition, % at 20 µM;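 active = inhibition of at least 50% at 20 µM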
EBV LMP1 NFkB: Epstein-Barr LMP1 NF-kappaB reporter inhibition. LMP1-induced NF-kappaB luciferase reporter cells, luminescence. 350,000 tested, 0.69% active. inhibition, % at 12.5 µM; in the data active = inhibition above about 41%;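 note: 0% = neutral control wells and 100% = reference inhibitor control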
MITF TRPM1 inh: MITF TRPM1 promoter inhibition in SK-MEL-5 cells; 330,000 tested, 0.83% active; AID 488899; inhibition, % at 12.5 µM; SK-MEL-5 TRPM1 promoter luciferase, 24 h;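 active = mean inhibition across replicates of 60% or more, whatever share of single replicates reaches that level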
TROY signal inh: TROY signaling inhibition; 360,000 tested, 0.98% active; Q293 LMP1-TROYcd NF-kB luciferase reporter, 4 h; inhibition, % at 10 µM;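 active = compounds whose plate-normalised and pattern-corrected inhibition of the luciferase reporter signal at the single screening dose is 50% or more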
Shn3 3UTR inh: reduces Shn3 3'UTR luciferase signal in osteoblasts; 360,000 tested, 0.52% active; Clone20 osteoblast Shn3 3'UTR firefly luciferase, 24 h; inhibition, % at 12.5 µM;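 active = mean inhibition of at least 75% with every replicate also reaching 75%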;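 note: 0% = median of neutral control wells and 100% = pilot-screen positive control compound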
TWEAK Fn14 block: TWEAK-Fn14 signaling inhibition. TWEAK-stimulated Fn14 reporter cells, luciferase luminescence, 8 h. inhibition, % at 10 µM. 360,000 tested, 2% active; in the data active = inhibition above about 50%
Active calls of the source: *; ? = inconclusive; . = not tested or not shown.

SMILES	Peg3 prom inh	EBV LMP1 NFkB	MITF TRPM1 inh	TROY signal inh	Shn3 3UTR inh	TWEAK Fn14 block
CCC(=O)Nc1cccc(C(=O)/C=C/c2cc(Br)ccc2OC)c1	104*	67*	91*	6	-14	94*
COc1ccc2c(c1)c(C(C)=O)c(C)n2CCc1ccccc1	20	26	17	27	17	69*
CCCC(=O)N1CCN(c2ccc(NC(=O)c3cc4ccccc4o3)cc2Cl)CC1	104*	24	?	81*	91*	95*
Cc1cc(-c2nc3ccccc3s2)ccc1N	-62	2	18	32	-11	83*
COc1nc(OC)nc(Oc2ccc(Cl)cc2[N+](=O)[O-])n1	12	-5	14	11	-13	-1
CCn1c2ccccc2c2cc(CNCc3ccc(OC)cc3OC)ccc21	114*	10	22	38	81	26
O=C(Nc1nc2ccccc2[nH]1)c1ccccc1[N+](=O)[O-]	-133	-14	-42	-37	-44	-29
CS(=O)(=O)N1CCc2cc(-c3csc(NC(=O)Cc4ccccc4)n3)ccc21	5	17	12	50	50	58*
COc1ccc(CCC(=O)Nc2nc3ccccc3[nH]2)cc1OC	-38	-5	-1	10	-19	-1
Cc1nc2c(-c3ccccc3)cnn2c(N)c1-c1ccccc1	40	3	6	77*	16	98*
CC1CCN(CC(CS(=O)(=O)c2ccc([N+](=O)[O-])cc2)N2CCC(C)CC2)CC1 (centres undefined)	108*	-2	84*	-1	-29	8
Cc1ccccc1NC(=O)Nc1nc2ccc(S(C)(=O)=O)cc2s1	-83	-20	-53	-26	-50	-72
CCN1C(=O)[C@H]2[C@@H](c3ccc(-c4ccc(C(C)=O)cc4)cc3)N[C@@](C)(C(=O)OC)[C@H]2C1=O	5	5	-12	-14	9	14
Cc1ccc(C2CC(C(F)F)n3ncc(C(=O)Nc4cnn(Cc5ccccc5C)c4)c3N2)cc1 (centres undefined)	61*	-15	0	36	9	13
N=c1n(CC(=O)c2cccc([N+](=O)[O-])c2)c2ccccc2n1Cc1ccccc1	58*	-37	51	-4	19	-9
O=C(Cn1cncn1)N/N=C/c1ccc(Cl)cc1	0	-3	-10	-16	-11	-3
COc1cccc(NC(=O)COC(=O)c2sccc2C)c1	-339	-27	-106	-62	-14	-16
Cc1ccccc1NC(=O)c1cc(C(=O)c2cc(Cl)ccc2O)cn(-c2ccccc2C)c1=O	-37	-1	53	38	23	87*
C[C@@H]1CN([C@@H](C)CO)C(=O)CCCn2cc(nn2)CO[C@H]1CN(C)S(=O)(=O)c1ccc2c(c1)OCCCO2	6	0	.	-5	4	-3
CN(C)C(CNC(=O)C1CCN(S(=O)(=O)c2cc(Cl)ccc2Cl)CC1)Cc1ccccc1 (centres undefined)	27	-12	-8	-2	-17	0
COc1ccccc1OCCN1CSC(=S)N(C)C1	100*	14	69*	6	-28	-45
C/C(=N\NC(=O)c1nnn(-c2nonc2N)c1COc1ccc(F)cc1)c1ccc(Cl)cc1	-7	6	-1	3	3	-11
CCN(CC)c1ccc(N)cc1	18	?	86*	5	?	-8
CCCCCCCCCC[n+]1cccc2c3ccccc3ccc21	75*	30	101*	51*	84	73*
CN([C@@H](C(=O)OC(C)(C)C)c1ccccc1)S(=O)(=O)c1cccc(S(=O)(=O)N(C)[C@@H](C(=O)OC(C)(C)C)c2ccccc2)c1	15	-5	8	0	47	1
SMILES	Peg3 prom inh	EBV LMP1 NFkB	MITF TRPM1 inh	TROY signal inh	Shn3 3UTR inh	TWEAK Fn14 block
COC(=O)C1CCN(C(=O)Cn2nnc(-c3ccccc3)n2)CC1	-11	-5	-4	-21	-15	-23
COc1ccccc1NC(=O)c1c(C)cc(=O)oc1C	9	-5	-4	-10	-6	60*
CC[C@]12c3[nH]c4ccc(Cl)cc4c3CCN1C(=O)[C@@H](CC(=O)NCC13CC4CC(CC(C4)C1)C3)C[C@@H]2C(=O)N1CCN(C(=O)c2ccco2)CC1	67*	10	43	46	80	44
Cc1nc([N+](=O)[O-])c(Sc2nc3ccc([N+](=O)[O-])cc3[nH]2)n1Cc1ccccc1	0	2	-6	34	47	80*
O=C(C1CCN(S(=O)(=O)N2CCC3(CC2)OCCO3)CC1)N1CCC(Cc2ccccc2)CC1	15	10	10	-8	6	-17
CCOC(=O)c1c(C)oc2cc(Cl)c(O)c(CN(C)C)c12	2	1	-30	-32	-53	-6
Cc1cc(C)n2nc(CC(=O)NCc3ccc(F)cc3)nc2n1	-1	-4	-18	-11	15	2
COC(=O)c1ccccc1NC(=O)C(C)c1ccc([N+](=O)[O-])cc1 (centres undefined)	20	62*	4	-19	7	4
COc1ccc(/C=N/Nc2nc(-c3cccnc3)nc3ccccc23)cc1OC	-1	19	-17	9	-18	7
CCNC(=O)N1CCN(CCCC(c2ccc(F)cc2)c2ccc(F)cc2)CC1	-9	-2	-3	19	1	-2
O=C(CCl)Nc1ccc(S(=O)(=O)NC2=NCCCCC2)cc1	39	-31	21	1	-22	0
Oc1ccccc1C=Nc1cccc2ccccc12	12	-3	21	66*	-3	69*
Cc1cc(Br)ccc1NC(=O)CN(C)C(=O)c1cc(S(=O)(=O)N(C)C)ccc1N1CCCC1	19	0	8	-5	2	88*
O=C(c1cc(C2CC2)nn1-c1ccccc1)N1CCN(Cc2ccccc2F)CC1	4	3	5	-7	2	-10
CN(c1cccc(NC(=O)CN(c2cccc(Cl)c2)S(=O)(=O)c2ccc(Cl)cc2)c1)S(C)(=O)=O	21	-9	19	25	12	19
O=C(CCc1ccccc1)OCCN1CCOCC1	-13	-3	2	3	-25	3
CCOC(=O)N1CCN(C(=O)/C(=C/c2cccc3ccccc23)NC(=O)c2ccc(OC)cc2)CC1	-35	-10	-18	56*	-25	19
COC(=O)C1=C(C(=O)c2ccccc2)C(c2ccccc2)n2nnnc2N1 (centres undefined)	3	63*	-20	-13	8	1
COc1ccc2cc3cc(C(=O)NC4CC4)sc3nc2c1	-14	3	3	27	11	67*
COc1ccc(C(CC(=O)N2CCCC2)C(C)C)cc1 (centres undefined)	7	2	0	-9	-11	17
CCCc1c(C(=O)N/N=C/c2ccc(C)s2)nnn1-c1nonc1N	8	-1	-12	-15	-3	-24
O=C(N/N=C/c1cccnc1)c1cccc(Br)c1	-19	11	-4	-14	-15	-29

Screens as filed in PubChem.
